Results filed as inconclusive are left out. Values without a mark were called inactive. Active and inactive are the calls of the source. Calls follow the shape of the dose curve; as a rule, active = well fitted activation curve with a large enough effect; inconclusive = small, poorly fitted or top-dose-only effect; inactive = flat fitted curve, though single readings scatter.
test: qHTS assay to identify small molecule phospholipidosis (PLD) inducers (AID 1259344); conditions: HepG2 phospholipidosis, LipidTOX Red imaging, 24 h; series mostly up to 38.3 µM; PLD induction: at the top concentration
Source text: National Center for Advancing Translational Sciences [NCATS]
Drug-induced Phospholipidosis (PLD) caused by cationic amphiphilic drugs is characterized by the appearance of unicentric or multicentric-lamellar bodies when viewed under electron microscope. Electron microscopy is the gold standard method for PLD detection, however, this method is time-consuming and labor intensive, making it unsuitable for evaluating a large set of compounds. A cell-based phospholipidosis assay has been developed using the LipidTox reagent in HepG2 cells and miniaturized into a 1536-well plate format. Drug induced phospholipid accumulation is stained with the LipidTox dyes in red color which then is determined using an automated high content screening system.
HepG2 cells are dispensed at 900 cells/3 uL/well into Collagen I-coated 1536-well black-wall/clear-bottom assay plates (Greiner Bio-One, Monroe, NC) using the Multidrop Combi 8 channel dispenser (Thermo Fisher, Waltham, MA, USA). The assay plates are incubated at 37 C for 4 hours to allow the cell attachment. 3 uL of 1:500 LipidTOX Red dye is added using the dispenser, and then 23 nL compounds are added via a Wako Pintool station (Wako Automation, San Diego, CA). Amiodarone, a known PLD inducer, was used as a positive control and DMSO was used as a negative control. The assay plates were then incubated at 37 C for 24 hours.
For fixations, 4 uL of 8% paraformaldehyde fixative solution containing 10 ug/mL Hoechst 33342 in Dulbecco's phosphate-buffered saline (DPBS) is added using a Kalypsys washer/dispenser (Kalypsys, San Diego, CA, USA). After incubation at room temperature for 30 min, the assay plates are washed once with DPBS using a Kalypsys washer/dispenser. The assay plates are then sealed and stored at 4 C before imaging. The fluorescence intensities (595 nm excitation, 615 nm emission for LipidTOX; 352 nm excitation, 461 nm emission for Hoechst 33342) are measured using an ImageXpress Micro Widefield High Content Screening System (Molecular Devices, Sunnyvale, CA, USA) with a 20x Plan Fluor objective. Images are acquired for one site in each well and analyzed with the MetaXpress software (Molecular Devices) using the Transfluor module. Several algorithmic outputs, such as pit count per well, pit count per cell, pit integrated intensity per well, and pit integrated intensity per cell, are used for quantitative image analysis for PLD.
% is scaled to controls: 0 for no effect and ±100 for the full control effect; potency is read from the fitted curve at half-maximal effect.

Compound | PLD induction | Potency
COc1ccc2c(c1)C13CCCC[C@@H]1C(C2)N(C)CC3 (stereo not given in full) | 1.98% | –
CNC1(c2ccccc2Cl)CCCCC1=O (stereo not given) | – | inactive
O.O.O.O=C([O-])C(O)C(O)C(=O)[O-].O=C([O-])C(O)C(O)C(=O)[O-].[K+].[K+].[Sb].[Sb] (stereo not given) | -3.46% | –
C=C[C@H]1CN2CC[C@H]1C[C@@H]2[C@@H](O)c1ccnc2ccccc12 | 4.18% | –
O=c1c2ccccc2[se]n1-c1ccccc1 | -0.137% | –
CCCC(C)(COC(N)=O)COC(=O)NC1CC1 (stereo not given) | -0.265% | –
CN=C1CN(O)C(c2ccccc2)=c2cc(Cl)ccc2=N1 | – | inactive
C=CCC1([C@@H](C)CCC)C(=O)NC(=O)NC1=O | -3.86% [at 78.4 µM] | –
C[N+]1(C)CCCCC1COC(=O)C(O)(c1ccccc1)c1ccccc1 (stereo not given) | 0.116% | –
N#CC(C#N)=Cc1cc(O)c(O)c(O)c1 | -0.477% | –
Cc1ccccc1-n1c(CF)nc2ccc(N)cc2c1=O | -0.862% | –
CCC1(C)CC(=O)NC(=O)C1 | -0.0382% [at 15.5 µM] | –
CCOC(=O)C1(c2ccccc2)CCCN(C)CC1 (stereo not given) | -0.0748% | –
COc1ccc2c3c1O[C@H]1C(=O)CC[C@H]4[C@@H](C2)N(C)CC[C@]314 | 0.146% | –
CC(C)C[C@H](CN)CC(=O)O | 0.886% | –
CCCC(=O)OC(C(Cl)(Cl)Cl)P(=O)(OC)OC (stereo not given) | -0.757% | –
c1ccc2c(c1)Sc1ccccc1N2CC1CN2CCC1CC2 (stereo not given) | – | 3.55 µM (active)
S=C(S)N1CCNCC1 | 0.648% | –
Oc1ccc2c3c1O[C@H]1[C@@H](O)C=C[C@H]4[C@H](C2)NCC[C@@]341 | -1.54% | –
OC(c1ccccc1)(c1ccccc1)C1CN2CCC1CC2 (stereo not given) | 7.66% | –

Compound | PLD induction | Potency
c1ccc(C2(N3CCCC3)CCCCC2)cc1 | 1.28% | –
CN[C@]1(c2ccccc2Cl)CCCCC1=O | 1.25% | –
COc1cc([C@@H]2c3cc4c(cc3[C@@H](O)[C@H]3COC(=O)[C@H]23)OCO4)cc(OC)c1O | -1.16% | –
CCCCCCCCCC(=O)O[C@H]1CC[C@H]2[C@@H]3CCC4=CC(=O)CC[C@]4(C)[C@H]3CC[C@]12C | 14.5% | –
CCCCc1ccc(C(=O)O)nc1 | -0.568% | –
CCC(C)(S(=O)(=O)CC)S(=O)(=O)CC | -1.17% | –
Cc1nnc2n1-c1sc(Br)cc1C(c1ccccc1Cl)=NC2 | -3.53% | –
C=CCN(C1=NCCN1)c1c(Cl)cccc1Cl | -0.372% | –
CCOc1ccc2c3c1O[C@H]1[C@@H](O)C=C[C@H]4[C@@H](C2)N(C)CC[C@@]341 | -0.918% | –
C#CCN1CC(=O)N(COC(=O)C2C(C=C(C)C)C2(C)C)C1=O (stereo not given) | -0.449% | –
Nc1ccc([N+](=O)[O-])cc1 | 9.27% [at 78.4 µM] | –
CN[C@H]1C[C@@H](N)[C@H](O)[C@@H](O[C@@H]2O[C@H](CO)[C@H](O)[C@@H]3OC4(O[C@H]23)O[C@H](C(N)CO)[C@H](O)[C@H](O)[C@H]4O)[C@@H]1O (stereo not given in full) | – | inactive
O=C(O)CCCO | 3.59% [at 19 µM] | –
C[C@]12C=CC(=O)C=C1CC[C@@H]1[C@@H]2CC[C@]2(C)OC(=O)CC[C@@H]12 | 2.74% | –
CN1C(=O)CC(=O)N(c2ccccc2)c2cc(Cl)ccc21 | 0.28% | –
CCC1(c2ccccc2)C(=O)NC(=O)N(C)C1=O (stereo not given) | -0.656% | –
[S]=[Sb](=[S])[S][Sb](=[S])=[S] | -0.767% | –
C[C@H]1CC[C@]2(NC1)O[C@H]1C[C@H]3[C@@H]4CC[C@H]5C[C@@H](O[C@@H]6O[C@H](CO)[C@H](O[C@@H]7O[C@H](CO)[C@@H](O)[C@H](O[C@@H]8OC[C@@H](O)[C@H](O)[C@H]8O)[C@H]7O[C@@H]7O[C@H](CO)[C@@H](O)[C@H](O)[C@H]7O)[C@H](O)[C@H]6O)CC[C@]5(C)[C@H]4CC[C@]3(C)[C@H]1[C@@H]2C | -0.834% | –
CC(C)=CCN1CC[C@]2(C)c3cc(O)ccc3C[C@H]1[C@H]2C | -0.374% [at 3.15 µM] | –
O=P1(N(CCCl)CCCl)NC(OO)CCO1 (stereo not given) | -0.967% | –
